# Reference: publication PMC4336329 (PLoS ONE, 2015)
# The whole screen tested about 310,000 compounds, of which about 14,000 (4.5%) showed an effect of 50% or more. The effect is printed as a negative number. The sample holds strong results, similar compounds and a random draw of the others, so the mix is not that of the screen.
# Target: human ether-à-go-go-related gene (hERG) potassium channel (human, UniProt Q12809)
# Assay: primary screen, population patch clamp on CHO cells stably expressing hERG; higher = less effect of the substance
# 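Also: peak tail current of the secondary pulse compared with the same well before compound.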
# Chain of human ether-à-go-go-related gene (hERG) potassium channel (Q12809 whole entry, looked up): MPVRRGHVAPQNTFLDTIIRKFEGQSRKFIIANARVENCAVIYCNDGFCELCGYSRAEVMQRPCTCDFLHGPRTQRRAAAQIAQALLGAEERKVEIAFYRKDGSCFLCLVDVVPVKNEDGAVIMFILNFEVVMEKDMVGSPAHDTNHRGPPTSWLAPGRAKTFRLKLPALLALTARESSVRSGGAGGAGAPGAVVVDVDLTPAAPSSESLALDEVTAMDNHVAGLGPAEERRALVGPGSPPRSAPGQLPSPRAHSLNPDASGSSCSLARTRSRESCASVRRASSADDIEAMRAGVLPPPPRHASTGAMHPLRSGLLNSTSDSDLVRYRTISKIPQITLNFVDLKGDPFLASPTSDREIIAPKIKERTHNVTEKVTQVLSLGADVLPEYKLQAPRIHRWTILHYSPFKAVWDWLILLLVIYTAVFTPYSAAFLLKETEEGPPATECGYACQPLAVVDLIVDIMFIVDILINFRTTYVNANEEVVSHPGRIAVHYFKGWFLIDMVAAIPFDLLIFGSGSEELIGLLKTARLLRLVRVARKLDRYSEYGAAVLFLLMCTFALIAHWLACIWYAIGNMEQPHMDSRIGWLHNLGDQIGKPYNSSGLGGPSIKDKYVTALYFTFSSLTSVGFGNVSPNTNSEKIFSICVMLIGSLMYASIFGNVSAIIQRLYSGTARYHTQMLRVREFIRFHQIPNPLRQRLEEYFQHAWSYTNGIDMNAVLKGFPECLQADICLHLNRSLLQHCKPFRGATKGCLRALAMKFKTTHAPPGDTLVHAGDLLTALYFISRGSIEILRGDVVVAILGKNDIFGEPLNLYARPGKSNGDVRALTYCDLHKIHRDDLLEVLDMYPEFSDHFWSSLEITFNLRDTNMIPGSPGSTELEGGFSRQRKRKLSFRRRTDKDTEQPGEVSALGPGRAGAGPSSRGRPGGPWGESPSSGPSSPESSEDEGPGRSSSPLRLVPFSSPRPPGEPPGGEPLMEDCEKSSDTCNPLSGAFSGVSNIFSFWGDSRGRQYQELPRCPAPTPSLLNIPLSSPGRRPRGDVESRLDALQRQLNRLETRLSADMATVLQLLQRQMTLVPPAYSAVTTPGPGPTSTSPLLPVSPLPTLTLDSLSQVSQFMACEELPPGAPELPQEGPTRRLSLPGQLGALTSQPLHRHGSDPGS
row,Structure (SMILES),"hERG current change (%, negative = inhibition) at 10uM"
1,COc1ccc(OC)c(N2C(=O)NC(=O)C3(Cc4cc(C)ccc4N(C)C3)C2=O)c1 (stereo not shown),-5.52%
2,CCOc1cc(NC(=S)NCC(C)C)c(OCC)cc1NC(=O)c1cccs1,13.2%
3,CCN1CCCC1Cn1cnc2c([nH]c3cc(OC)ccc32)c1=O (stereo not shown),-63.8%
4,CC(Oc1ccc(F)cc1)C(=O)N(CCC1=CCCCC1)c1c(N)n(Cc2ccccc2)c(=O)[nH]c1=O (stereo not shown),-52%
5,CC(C)Cn1c(=S)[nH]c2ccccc2c1=O,22%
6,C=CCn1c(SCC(=O)N2CCOCC2)nc2sc3c(c2c1=O)CCCC3,-53.9%
7,CN1CCN(C(=O)C2=C[C@@H](c3coc4ccccc4c3=O)C[C@@H](OCCCCO)O2)CC1,0.749%
8,OCCC1CN(Cc2cc3ccccc3o2)CCN1Cc1ccc(F)cc1 (stereo not shown),-11.8%
9,CN1CCC(O)(c2ccc(Cl)cc2)C(C(=O)c2ccc(Cl)cc2)C1 (stereo not shown),-67.7%
10,CCN1C(=O)C2C(c3ccc(O)c(OC)c3)NC(C)(C(=O)OC)C2C1=O (stereo not shown),12.1%
11,CCN(CC)CCN(Cc1cc2ccc(C)cc2[nH]c1=O)C(=S)Nc1ccccc1C(=O)OC,-64.2%
12,COc1ccc(/C=C2\CCn3c2nc2cc(C(=O)O)ccc2c3=O)cc1,9.07%
13,c1ccc(N2CCN(CC3CCCCC3)CC2)cc1,9.61%
14,O=[N+]([O-])c1ccc(-n2nncc2-c2ccccc2)cc1,-29.4%
15,CC(=O)Nc1ccc2c(c1)NC(=O)CC2,18.3%
16,Br.C1=C(c2ccco2)N2CCN=C2S1,1.91%
17,COc1cccc(CN2CCN(Cc3cccn3-c3cccnc3)CC2CCO)c1 (stereo not shown),-71.4%
18,CCOc1ccc(C(=O)Nc2cccc(-n3cnnn3)c2)cc1OCC,-40.4%
19,O=C(CNc1cccc([N+](=O)[O-])c1)N/N=C/c1ccc([N+](=O)[O-])o1,-36%
20,CC(C)(C)C(=O)Nc1cc(NC(=O)C(C)(C)C)cc(C(=O)NNC(=O)c2ccncc2)c1,16.5%

row,Structure (SMILES),"hERG current change (%, negative = inhibition) at 10uM"
1,COc1cc(CNCCO)cc(Br)c1OCc1cccs1.Cl,-8.81%
2,CCN(CC)CCOC(=O)c1ccc(N)cc1.Cl,2.06%
3,Cc1cccc2cc(CN(CC3CCCO3)C(=O)NC3CCCCC3)c(=O)[nH]c12 (stereo not shown),-9.99%
4,Cc1csc(SCC(=O)NC23CC4CC(CC(C4)C2)C3)n1,-20.5%
5,N#C/C(=C/c1ccc(N2CCCC2)c([N+](=O)[O-])c1)c1nc2ccccc2[nH]1,-3.43%
6,COc1ccccc1NC(=O)c1ccc(-n2ccnc2)c([N+](=O)[O-])c1,15.1%
7,Cc1ccc(C(=O)N/C(=C\c2ccc(-c3ccc(Cl)cc3)o2)C(=O)NCCCN(C)C)cc1,-85%
8,Clc1ccc(-n2c(SC/C=C/c3ccccc3)nnc2-c2cccnc2)cc1,-50.3%
9,COc1cc(CN2CCN(CCc3ccccc3)C(CCO)C2)cc(OC)c1 (stereo not shown),-63.5%
10,CSCCC(NC(=O)c1ccccc1Cl)C(=O)NC1CCN(Cc2ccccc2)CC1 (stereo not shown),-50.1%
11,COC(=O)c1cccc(S(=O)(=O)N2CCC(C)CC2)c1,-4.23%
12,CC(=O)N1CCC(C(=O)NC2CCCc3c2cnn3-c2cc(F)cc(F)c2)CC1 (stereo not shown),-4.52%
13,COc1cc2c(cc1NC(=O)c1cccnc1)CCCC2,14.2%
14,O=C(Nc1cccc(O)c1)c1noc2c1CCCCC2,-8.56%
15,O=C(NCC(=O)N(CC1CCCO1)C1(C(=O)NC2CCCC2)CCCCC1)c1ccccc1 (stereo not shown),3.96%
16,COc1ccc(C(=O)N2CCN(c3cccc(Cl)c3)CC2)cc1,-36%
17,CC(=O)N1CCN(c2cc(N3CCc4ccccc4C3)c(F)cc2[N+](=O)[O-])CC1,-41.3%
18,O=C(Nc1nsc(-c2ccccc2)n1)c1ccc(F)cc1,-24.6%
19,O=C(NNC(=O)c1ccc(Cl)cc1Cl)c1ccncc1,17%
20,CCN(CC)C(=O)c1cccc(C)c1,0.757%

row,Structure (SMILES),"hERG current change (%, negative = inhibition) at 10uM"
1,Cc1cccc(N2CCN(C(=O)Cn3cccc3)CC2)c1C,2.77%
2,CNC(=O)NC(=O)C(C)N1CCN(C/C=C/c2ccccc2)CC1 (stereo not shown),-63%
3,CC1=C(c2ccccc2)[N+](=O)C2(CCCCC2)N1[O-],-4.49%
4,CCOc1cc(/C=C2/C(=N)N3N=C(C)SC3=NC2=O)ccc1OS(=O)(=O)c1ccc(C)cc1,0.16%
5,CCCN1CCN(S(=O)(=O)c2ccc(-n3cnnn3)cc2)CC1,-28%
6,COC(=O)c1cc(-c2cccc([N+](=O)[O-])c2)c2c(=O)[nH]c(=O)n(C)c2n1,6.48%
7,COc1cc(NC(=O)CSc2nc(=O)n(CCCN3CCOCC3)c3c2CCC3)cc(OC)c1,-34.9%
8,CC1C(=O)N2CCCc3cc(S(=O)(=O)N4CCN(c5ccc(F)cc5)CC4)cc1c32 (stereo not shown),-50.3%
9,COc1ccc(/C=C/CN2CCC(n3nccc3NC(=O)C3CC3)CC2)cc1,-72.7%
10,CCCCOC(=O)C1=C(C)Nc2ncnn2C1c1ccc(OC)c(OC)c1OC (stereo not shown),-18.3%
11,CCOC(=O)CC(=O)CSc1ccc2nnc(-c3ccc(F)cc3)n2n1,-23.4%
12,CC1(C)C(C#N)=C(N)Oc2c1c(=O)oc1ccccc21,0.829%
13,COc1ccc(C2=NOC3(CC(=O)N(c4ccc(F)cc4)C3=O)C2)cc1 (stereo not shown),15.5%
14,O=C(c1ccc(-c2cccc(C(F)(F)F)c2)o1)N1CCOCC1,-21.8%
15,c1ccc2[nH]c(CN3CCN(c4ncnc5c4oc4ccccc45)CC3)nc2c1,-73.1%
16,O=C(CCn1c(SCC(=O)NCc2ccco2)nc2ccccc2c1=O)NCCc1ccccc1,-34.5%
17,CC(C)CN(CCCNC(=O)CN1C(=O)COc2ccc(S(=O)(=O)N3CCCC3)cc21)CC(C)C,-5.33%
18,Cc1ccc2c(c1)S/C(=C\c1cccc[n+]1C)N2CCO.[I-],-0.805%
